# According to PubChem BioAssay (NCI):
# Compounds without any hit were thinned out: in the full panel of roughly 79,000, 15% have a hit. Active and inactive are the calls of the source. Rule as the data show it: active = growth inhibition above about 70%; inactive = the rest. Where a SMILES comes first, the peptide text is derived from it. The star is where a group is joined. Cbz = O=C(OCc1ccccc1)*
# Experiment: NCI Yeast Anticancer Drug Screen. Data for the bub3 strain (AID 167)
# Conditions: S. cerevisiae bub3 mutant strain, at 50.0 µM, active compounds read high
# Method in brief: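 Readout: yeast growth inhibition, expressed relative to vehicle-only wells. The test organism is a mutant strain from a panel with lesions in DNA repair or checkpoint genes.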
row,SMILES,growth inhibition
1,CCOC(=O)CCC(NC(=O)OCc1ccccc1)C(=O)NC(CCC(=O)OCC)C(=O)OCC (stereo unspecified) (Cbz-Glu(OEt)-Glu(OEt)-OEt; configuration not given here),4.65% (inactive)
2,CCCCCC(=O)Cc1cc(O)cc2c1C(=O)Oc1cc(O)c(C(=O)O)c(CCCCC)c1O2,16.4% (inactive)
3,CC(C)C1=C(Cc2ccccc2)C(=O)O/C1=C\c1cc(Cl)c(O)c(Cl)c1,32.5% (inactive)
4,CCCCCCCCCC(=O)N/N=C/c1cccnc1,71.1% (active)
5,COc1ccc(CCN2CN=C(Sc3ccc([N+](=O)[O-])cc3Cl)NC2)cc1OC,21.9% (inactive)
6,CCOC(=O)C(N=Nc1ccc(C)cc1Br)C(C)=O (stereo unspecified),22.4% (inactive)
7,O=C1S/C(=C2\C(=O)N(CN3CCCCC3)c3ccc(Br)cc32)C(=O)N1CN1CCCCC1,-1.6% (inactive)
8,ClCC1OC1CCl (stereo unspecified),9.8% (inactive)
9,CC(=O)c1c(P(=O)(OC(C)C)OC(C)C)nn(-c2ccc([N+](=O)[O-])cc2)c1C,14.2% (inactive)
10,O=C1CSC(/C(=C/c2ccccc2)c2nc3ccccc3[nH]2)=N1,-1.6% (inactive)
11,Cc1ccc(S(=O)(=O)NC(=O)C2(Br)S(=O)(=O)OCCOS2(=O)=O)cc1,24.6% (inactive)
12,O=c1[nH]c(=O)c2nnoc2[nH]1,7.4% (inactive)
13,CCC(=O)OC1CCC(OC(=O)CC)CC1 (stereo unspecified),-6.05% (inactive)
14,CC(C)(C)OC(=O)N1CCCC1C(=O)Oc1ccc([N+](=O)[O-])cc1 (stereo unspecified),6.25% (inactive)
15,CCOC(=O)[C@H](C)OC(=O)[C@@](C)(NC(=O)c1ccccc1C(=O)OC)[C@@H]1NC=C(C(=O)OC)CS1,29% (inactive)
16,COc1ccc(/C=N/Nc2ccc(S(=O)(=O)O)cc2)cc1,-21.2% (inactive)
17,CCOC(=O)c1[nH]c(-c2ccc(OC)cc2)c(C(=O)OCC)c1-c1ccccc1,3.05% (inactive)
18,CC#CC(O)(C(=O)OCCCN(C)C)C1CCCCC1 (stereo unspecified),8.3% (inactive)
19,O=C1CN(c2ccccc2)C(=O)CN1/N=C/c1ccc[nH]1,-7.7% (inactive)
20,CCOC(=O)c1c(NNc2ccccc2)nc2ccccc2c1-c1ccccc1,-10.3% (inactive)
21,COc1ccc(C(=O)c2ccccc2C)cc1OC,36.5% (inactive)

# Experiment: NCI Yeast Anticancer Drug Screen. Data for the mlh1 rad18 strain (AID 175)
# Conditions: S. cerevisiae mlh1 rad18 strain growth inhibition; at 50.0 µM; active compounds read high
# Method in brief: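 Growth inhibition of the yeast strain was measured after compound exposure and expressed relative to vehicle-treated controls. The strain carries defined defects in DNA damage repair.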
row,SMILES,growth inhibition
1,O=C(CCCl)OC1CCCC1,9% (inactive)
2,NC(CS(=O)Cc1ccccc1)C(=O)O (stereo unspecified),-6.85% (inactive)
3,CC(=O)OCCc1cccc(C)c1,7.3% (inactive)
4,CCc1nc(=S)c2cnn(-c3ccccc3)c2[nH]1,23.6% (inactive)
5,CC(C)N(CCn1c2c3ccccc3ccc2c2oc(=O)c3ccccc3c21)C(C)C,-8% (inactive)
6,COc1ccc(/C=C2\N=C(c3cccc(Cl)c3)OC2=O)cc1OC,-7.85% (inactive)
7,O=C1C(CO)=C[C@H](O)[C@H]2O[C@@H]12,-29.4% (inactive)
8,O=C(O)c1ccccc1SC(Sc1ccccc1C(=O)O)c1ccc2c(c1)OCO2,28% (inactive)
9,O=S(=O)([N-]c1nc2ccccc2nc1-[n+]1ccccc1)c1ccccc1,-22.6% (inactive)
10,CCCCC(O)(CCCC)CC(C)C,5.85% (inactive)
11,O=C1CCCC(CCc2ccccc2)O1 (stereo unspecified),-7.9% (inactive)
12,O=C1c2ccccc2C(=O)N1CCc1ccccc1,14.1% (inactive)
13,NCCC(=O)O,16.9% (inactive)
14,Nc1cc(S(=O)(=O)O)nc(N)[n+]1[O-],2.8% (inactive)
15,CC(O)c1cccc(NC(=O)Nc2ccc(Cl)c(Cl)c2)c1 (stereo unspecified),54.5% (inactive)
16,CNC(=O)OCc1nc(N=[N+]=[N-])n(C)c1COC(=O)NC,-24.4% (inactive)
17,Cc1ccc(C2(c3ccc(C)cc3)OCC(C)(CBr)CO2)cc1,-14.5% (inactive)
18,C/C(=N\N=C(/C)c1ccc(N)cc1)c1ccc(N)cc1,9% (inactive)
19,CCOC(C)C1C2CCCCC21 (stereo unspecified),8.75% (inactive)
20,CCOC(=O)CCC(NC(=O)OCc1ccccc1)C(=O)NC(CCC(=O)OCC)C(=O)OCC (stereo unspecified) (Cbz-Glu(OEt)-Glu(OEt)-OEt; configuration not given here),-25.8% (inactive)

row,SMILES,growth inhibition
1,CCCCCC(=O)Cc1cc(O)cc2c1C(=O)Oc1cc(O)c(C(=O)O)c(CCCCC)c1O2,16.9% (inactive)
2,CC(C)C1=C(Cc2ccccc2)C(=O)O/C1=C\c1cc(Cl)c(O)c(Cl)c1,-30.9% (inactive)
3,CCCCCCCCCC(=O)N/N=C/c1cccnc1,91.3% (active)
4,COc1ccc(CCN2CN=C(Sc3ccc([N+](=O)[O-])cc3Cl)NC2)cc1OC,11.1% (inactive)
5,CCOC(=O)C(N=Nc1ccc(C)cc1Br)C(C)=O (stereo unspecified),24.1% (inactive)
6,O=C1S/C(=C2\C(=O)N(CN3CCCCC3)c3ccc(Br)cc32)C(=O)N1CN1CCCCC1,22.2% (inactive)
7,ClCC1OC1CCl (stereo unspecified),1.95% (inactive)
8,CC(=O)c1c(P(=O)(OC(C)C)OC(C)C)nn(-c2ccc([N+](=O)[O-])cc2)c1C,32.2% (inactive)
9,O=C1CSC(/C(=C/c2ccccc2)c2nc3ccccc3[nH]2)=N1,-0.25% (inactive)
10,Cc1ccc(S(=O)(=O)NC(=O)C2(Br)S(=O)(=O)OCCOS2(=O)=O)cc1,12% (inactive)
11,O=c1[nH]c(=O)c2nnoc2[nH]1,-16.5% (inactive)
12,CCC(=O)OC1CCC(OC(=O)CC)CC1 (stereo unspecified),-6.2% (inactive)
13,CC(C)(C)OC(=O)N1CCCC1C(=O)Oc1ccc([N+](=O)[O-])cc1 (stereo unspecified),58.5% (inactive)
14,CCOC(=O)[C@H](C)OC(=O)[C@@](C)(NC(=O)c1ccccc1C(=O)OC)[C@@H]1NC=C(C(=O)OC)CS1,5.8% (inactive)
15,COc1ccc(/C=N/Nc2ccc(S(=O)(=O)O)cc2)cc1,13.2% (inactive)
16,CCOC(=O)c1[nH]c(-c2ccc(OC)cc2)c(C(=O)OCC)c1-c1ccccc1,24.1% (inactive)
17,CC#CC(O)(C(=O)OCCCN(C)C)C1CCCCC1 (stereo unspecified),9.25% (inactive)
18,O=C1CN(c2ccccc2)C(=O)CN1/N=C/c1ccc[nH]1,-13.4% (inactive)
19,CCOC(=O)c1c(NNc2ccccc2)nc2ccccc2c1-c1ccccc1,-1.7% (inactive)
20,COc1ccc(C(=O)c2ccccc2C)cc1OC,0.15% (inactive)
